Test results published in PubChem BioAssay AID1159580 (chemical genetic matrix, 2015).
Among all 5,500 compounds or so, about 2,000 (36%) were called active. Inconclusive results (about 18%) are left out. No stated cut-off is given here; in the data, active means normalized growth mostly below about 0.91 (no sharp cut-off); inconclusive means no clear call, values can overlap the other calls; inactive means mostly above about 0.92. This is one part of the list.

Experiment: chemical genetic growth profiling, strain panel (AID 1159580);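 further: tested at 20 µM; growth read once vehicle control cultures reached saturation at 30 °C; 1 = growth at the plate median or of vehicle wells; lower values mean less growth of the strain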
Conditions: S. cerevisiae deletion strains, growth OD

Measured: normalized growth

COc1ccc2c(c1OC)C(=O)O[C@@H]2[C@H]1c2c(cc3c(c2OC)OCO3)CCN1C
inactive: locus YAL040C, strain CLN3, active compounds read low 0.984 | locus YCL061C, strain MRC1 (second series), active compounds read low 1 | locus YDR150W, strain NUM1, active compounds read low 1 | locus YDR363W, strain ESC2, active compounds read low 0.998 | locus YER002W, strain NOP16, active compounds read low 0.985 | locus YGR229C, strain SMI1, active compounds read low 0.998 | locus YJR075W, strain HOC1, active compounds read low 1 | locus YMR307W, strain GAS1, active compounds read low 0.991 | locus YNL153C, strain GIM3, active compounds read low 1.01 | locus YNL175C, strain NOP13, active compounds read low 1 | locus YNL197C, strain WHI3, active compounds read low 1.01 | locus YNL224C, strain SQS1, active compounds read low 1 | locus YNL322C, strain KRE1, active compounds read low 0.994 | locus YOR083W, strain WHI5 (second series), active compounds read low 1.01 | locus YPL055C, strain LGE1, active compounds read low 0.99
